Most compounds without a hit are left out; they make up all but 2.7% or so of the library.
PfGluPho inh = PfG6PD (Plasmodium falciparum) enzyme inhibition | PfGluPho enzyme, NADPH resazurin-diaphorase fluorescence | inhibition, % at 20 µM | actives 0.78% (n = 350,000) | AID 504690;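 active = inhibition reaching at least a set limit at 20 µM in the primary screen, cut at about 59% in these data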;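 note: 0% = DMSO wells with substrate and 100% = DMSO wells lacking glucose-6-phosphate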
Neddylation inh = blocks human cullin neddylation; TR-FRET cullin neddylation, biochemical; calls only at 25 µM; actives 0.58% (n = 360,000); in the data active = inhibition above about 36%
Target sequence (P61081 whole entry, looked up): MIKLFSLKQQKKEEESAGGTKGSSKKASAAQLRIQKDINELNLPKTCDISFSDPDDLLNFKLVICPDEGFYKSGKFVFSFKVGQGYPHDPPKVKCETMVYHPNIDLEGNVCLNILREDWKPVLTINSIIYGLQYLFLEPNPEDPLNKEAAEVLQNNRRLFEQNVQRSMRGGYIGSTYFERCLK
Target sequence (Q13564 whole entry, looked up): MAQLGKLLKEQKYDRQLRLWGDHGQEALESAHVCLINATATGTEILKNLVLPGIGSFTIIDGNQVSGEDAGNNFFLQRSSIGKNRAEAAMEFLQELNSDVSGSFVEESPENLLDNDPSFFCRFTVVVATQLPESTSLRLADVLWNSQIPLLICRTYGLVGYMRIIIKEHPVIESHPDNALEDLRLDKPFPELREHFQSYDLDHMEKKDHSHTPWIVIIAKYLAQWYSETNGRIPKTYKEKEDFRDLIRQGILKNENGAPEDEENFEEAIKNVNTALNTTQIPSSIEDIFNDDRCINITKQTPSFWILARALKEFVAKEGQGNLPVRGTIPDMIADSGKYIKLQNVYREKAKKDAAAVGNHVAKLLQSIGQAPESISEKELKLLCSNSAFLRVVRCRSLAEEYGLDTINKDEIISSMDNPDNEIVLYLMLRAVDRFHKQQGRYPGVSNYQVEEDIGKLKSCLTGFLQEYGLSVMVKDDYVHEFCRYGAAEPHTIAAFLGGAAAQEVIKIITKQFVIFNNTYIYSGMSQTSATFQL
FAS-TE inh = inhibitors of human fatty acid synthase thioesterase domain | P49327 | recombinant FAS-TE, OMFH fluorogenic substrate, fluorescence endpoint | inhibition, % at 15 µM | actives 0.67% (n = 360,000);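 active = compounds whose normalised, plate-corrected inhibition of enzyme fluorescence in the single-dose primary screen is 50% or more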;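 note: 0% = DMSO with enzyme and 100% = substrate without enzyme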
proKLK7 act = proKLK7 (human) activation, primary screen. P49862. purified proKLK7, EDANS-DABCYL substrate fluorescence; 100% is mature enzyme control, 0% vehicle. activation, % at 7 µM. actives 0.9% (n = 370,000). AID 652039;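 active = activation above the mean of all tested compounds plus 3 SD, computed per campaign excluding outliers beyond control limits, cut at about 13% in these data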
FAS-TE inh conf = FAS thioesterase (human) inhibition, confirmation. shares compounds with FAS-TE inh. recombinant FAS-TE, OMFH fluorogenic substrate, fluorescence. inhibition, % at 15 µM. actives 45% (n = 2,300);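 active = compounds inhibiting the enzyme by at least 50% at 15 µM in any one of the replicates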;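 note: 0% = enzyme with DMSO only and 100% = wells lacking enzyme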
Starred values were filed as active, the others as inactive; i = inactive; . = no result given; ! = not confirmed by another sample.

SMILES	PfGluPho inh	Neddylation inh	FAS-TE inh	proKLK7 act	FAS-TE inh conf
COc1ccc2[nH]c3c(c2c1)CCN1C(=O)C(CC(=O)NCC24CC5CC(CC(C5)C2)C4)C[C@H](C(=O)N2CCOCC2)[C@@]31CCC1CCCC1 (stereo partly specified)	24	i	80*	0	15
Cc1cc(C)c(NC(=O)CNC(=O)c2cc(C3CC3)nc3c2cnn3C(C)C)c(C)c1	-4	.	-1	2	.
Cn1cccc1CC(=O)NN=C/C=C\c1ccco1	.	.	.	0	.
COC(=O)[C@H]1C[C@@]2(C)c3ccccc3N(S(=O)(=O)c3ccccc3)[C@H]2N1C(=O)CNC1CCCCC1	.	.	.	0	.
COc1ccc(CCC[C@@H](CCC(=O)N(c2ccccc2)c2ccccc2)CCc2ccccc2)cc1	.	.	.	-2	.
O=C1[C@H]2[C@@H](c3ccc(F)cc3)N3C(=O)N(c4cccc(F)c4)C(=O)[C@@]3(Cc3ccc(Cl)cc3)[C@H]2C(=O)N1C1CCCCC1	10	i	71*	0	28
O=C(Nc1ccc(Br)cc1)OC1CC2CC1[C@H]1CCCCN1[C@H]2Cc1ccccc1 (stereo partly specified)	.	.	.	0	.
O=C(NC1CCCCN(Cc2cccc(Cl)c2)C1=O)c1ccc(Cl)cc1Cl (stereo unspecified)	.	.	.	0	.
CN(CCc1ccccc1)C(=O)c1ccc2c(c1)ncn2C1CCCCC1	.	.	.	0	.
N#C/C(=C\c1c(N2CCN(c3ccccc3)CC2)nc2ccccn2c1=O)S(=O)(=O)c1ccccc1	-6	i	71*	0	9
COC(=O)[C@]12C[C@H](CC(=O)NCCC(C)C)C(=O)N(Cc3ccc(Cl)cc3Cl)C1=C[C@H](C(C)C)O[C@@H]2C1CC1	.	.	.	0	.
COc1ccc(C2CCC3(CCC(=O)N3CCO)CC2)cc1 (stereo unspecified)	.	.	.	0	.
Cc1nc(N2CCN(S(=O)(=O)c3ccccc3C#N)CC2)c2c(-c3ccccc3)csc2n1	-3	i	83*	0	39
CC(C)(O)[C@H]1Cc2cc3ccc(=O)oc3cc2O1	1	.	-3	12	.
CCOc1ccc(-n2c(SCC(=O)Nc3ccc(S(=O)(=O)Nc4cc(C)nc(C)n4)cc3)nnc2-c2ccc(C)cc2)cc1	.	.	.	0	.
COc1cc(CN(C)c2ccc(S(=O)(=O)N3CCCC3)cn2)ccc1OC(F)F	0	i	68*	0	22
O=C(/C=C/c1cccs1)N1CCC2(CC1)Oc1ccc(F)cc1C(=O)C21CC(c2ccc(Cl)cc2)=NO1 (stereo unspecified)	-2	i	62*	0	-5
O=C(COC(=O)c1cc([N+](=O)[O-])ccc1N1CCOCC1)NC1CCCCC1	6	i	92*	0	91*
N#Cc1ccccc1Sc1ccccc1C(=O)Nc1ccc(Br)cc1	-26	i	51*	1	-7
O=S(=O)(Nc1cccc2ccccc12)c1ccccc1F	11	i	2	0	.
O=C(O)c1ccc(N/N=C/c2ccc(-c3ccc(Cl)cc3Cl)o2)cc1	-16	.	75*	-1	78*
Cc1ccc(C(=O)CC2C(=O)N(c3ccccc3)C(=S)N2c2ccccc2)cc1 (stereo unspecified)	8	i	53*	0	16
CCOC(=O)c1[nH]c2ccc(OC)cc2c1NC(=O)CN1CCSCC1	2	.	2	10	.
CCCCn1c(CN2CCN(c3ccccc3)CC2)nc2c1c(=O)n(C)c(=O)n2C	-5	i	50*	.	50*
O=C(CSc1nnc(-c2cccnc2)n1-c1ccccc1)c1ccccc1Cl	.	.	.	1	.
SMILES	PfGluPho inh	Neddylation inh	FAS-TE inh	proKLK7 act	FAS-TE inh conf
CC(Oc1cccc([N+](=O)[O-])c1)C(=O)NCCC1=CCCCC1 (stereo unspecified)	9	i	72*	1	38
CCOc1ccccc1N/C=C(\C#N)c1nc2ccccc2n1C	3	i	-1	0	.
O=C(COC(=O)c1cccc([N+](=O)[O-])c1)c1ccc(OCc2ccccc2)cc1	2	i	50	0	.
COc1ccc2c(C)c(CC(=O)N3CCN(C(=O)C4COc5ccccc5O4)CC3)c(=O)oc2c1 (stereo unspecified)	-14	.	5	3	.
O=C1NC(Cc2ccccc2)c2nc3ccc(F)cc3c(=O)n2-c2cc3ccccc3cc21 (stereo unspecified)	8	i	80*	-2	29
O=C(CSc1nnc(-c2ccc(O)cc2)o1)Nc1ccccc1	0	i	0	0	.
Cc1ccc2c(C)nc(/N=C(\N)NC(=O)N3c4ccccc4Sc4ccccc43)nc2c1	-1	i	64*	0	4
COc1ccc(OC)c(S(=O)(=O)N2CCC(C(=O)NCc3cccs3)CC2)c1	.	.	.	0	.
O=C(Nc1ccc(Nc2ccccc2)cc1)c1cc([N+](=O)[O-])ccc1Cl	20	i	59*	0	49*
Cc1ccc(C(=O)NCC(=O)OCc2nc3sc(C)c(C)c3c(=O)[nH]2)cc1	.	.	.	0	.
CCOC(=O)c1c(NC(=O)c2ccc(N3C(=O)[C@@H]4[C@H](C3=O)[C@H]3C=C[C@@H]4C3)cc2)sc2c1CC(C)CC2 (stereo partly specified)	6	.	51*	0	10
Cc1ccc(-c2nnc(Nc3ccc4c(c3)OCO4)c3ccccc23)cc1S(=O)(=O)NCCO	39	i	0	2	.
CN(C(=O)COC(=O)c1cc([N+](=O)[O-])ccc1N1CCOCC1)C1CCCCC1	-1	i	89*	1	93*
O=C(O)c1ccc(Nc2nc(-c3ccc([N+](=O)[O-])cc3)nc3ccccc23)cc1	24	i	55*	0	7
O=S(=O)(c1ccc(Cl)cc1)N1CCCC(c2nc(-c3ccc(F)cc3)no2)C1 (stereo unspecified)	3	i	64*	0	46*
COc1ccc(OC[C@@H](O)CN2CCC(C(O)(c3ccccc3)c3ccccc3)CC2)cc1	.	.	.	0	.
Cc1c(C(=O)N2CCc3ccccc3C2)oc2ccc(S(=O)(=O)N3CC(C)CC(C)C3)cc12 (stereo unspecified)	10	i	52*	0	4
C[C@H](CO)N1C[C@H](C)[C@@H](CN(C)C(=O)Nc2ccc3c(c2)OCO3)Oc2c(NC(=O)Nc3ccc4c(c3)OCO4)cccc2C1=O	34	i	55*	1	.
CC(C)C[C@H]1COc2cc(Br)ccc2S(=O)(=O)N1Cc1cn(Cc2ccco2)nn1	.	.	.	0	.
O=C1C(Cc2ccccc2)Nc2ncnc(N3CCN(c4ccccc4)CC3)c2N1Cc1ccc(Br)cc1 (stereo unspecified)	8	i	83*!	0	15
CCC(C(=O)Nc1sc(C(N)=O)c(C)c1C(=O)OC)c1ccccc1 (stereo unspecified)	-4	i	4	0	.
CC1CCCCN1C(=O)COC(=O)c1cc([N+](=O)[O-])ccc1N1CCOCC1 (stereo unspecified)	-3	i	54*	0	57*
CC1=NOC(=O)/C1=C/c1ccc(-c2ccc(Cl)cc2)o1	.	i	-6	.	.
O=NN(C(=O)NCc1cccnc1)C1CCCCC1	.	i	-4	0	.
CN(C1CCCCC1)S(=O)(=O)c1ccc(SCC(=O)C(C)(C)C)nc1	7	i	54*	1	40
COc1ccc2c(c1)CC/C(=C/c1ccncc1)C2=O	-3	i	-7	.	.
